Data: paper PMC11062922 (Nature Chemical Biology, 2023)
Like-named read-outs stand apart in the source and are kept apart here.

System: PKN1
Conditions: read-out: apparent Kd, n = 1

Lestaurtinib was tested, and the potency estimated from few doses (compound concentrations:100 nM and 1000 nM (sheet 'Lestaurtinib' of Supplementary Table 1),run:Lestaurtinib_02364_R2,Plate:MR002) was 487 nM, the potency estimated from few doses (compound concentrations:100 nM and 1000 nM (sheet 'Lestaurtinib' of Supplementary Table 1),run:Lestaurtinib_02364_R3,Plate:MR002) was 408 nM and the potency estimated from few doses (compound concentrations:100 nM and 1000 nM (sheet 'Lestaurtinib' of Supplementary Table 1),run:Lestaurtinib_02367_R1,Plate:MR003) was 440 nM. For the same substance, the potency estimated from few doses (compound concentrations:100 nM and 1000 nM (sheet 'Lestaurtinib' of Supplementary Table 1),run:Lestaurtinib_02367_R2,Plate:MR003) was 488 nM, the potency estimated from few doses (compound concentrations:100 nM and 1000 nM (sheet 'Lestaurtinib' of Supplementary Table 1),run:Lestaurtinib_02381_R1,Plate:MR004) was 350 nM and the potency estimated from few doses (compound concentrations:100 nM and 1000 nM (sheet 'Lestaurtinib' of Supplementary Table 1),run:Lestaurtinib_02381_R2,Plate:MR004) was 390 nM. It also gave a potency estimated from few doses (compound concentrations:100 nM and 1000 nM (sheet 'Lestaurtinib' of Supplementary Table 1),run:Lestaurtinib_02381_R3,Plate:MR004) of 242 nM, a potency estimated from few doses (compound concentrations:100 nM and 1000 nM (sheet 'Lestaurtinib' of Supplementary Table 1),run:Lestaurtinib_02407_R1,Plate:MR005) of 519 nM and a potency estimated from few doses (compound concentrations:100 nM and 1000 nM (sheet 'Lestaurtinib' of Supplementary Table 1),run:Lestaurtinib_02422_R1,Plate:MR006) of 327 nM. For the same substance, the potency estimated from few doses (compound concentrations:100 nM and 1000 nM (sheet 'Lestaurtinib' of Supplementary Table 1),run:Lestaurtinib_02422_R2,Plate:MR006) was 52.5 nM, the potency estimated from few doses (compound concentrations:100 nM and 1000 nM (sheet 'Lestaurtinib' of Supplementary Table 1),run:Lestaurtinib_02437_R1,Plate:MR007) was 578 nM and the potency estimated from few doses (compound concentrations:100 nM and 1000 nM (sheet 'Lestaurtinib' of Supplementary Table 1),run:Lestaurtinib_02437_R2,Plate:MR007) was 490 nM. The potency estimated from few doses (compound concentrations:100 nM and 1000 nM (sheet 'Lestaurtinib' of Supplementary Table 1),run:Lestaurtinib_02438_R1,Plate:MR008) was 516 nM, the potency estimated from few doses (compound concentrations:100 nM and 1000 nM (sheet 'Lestaurtinib' of Supplementary Table 1),run:Lestaurtinib_02438_R2,Plate:MR008) was 520 nM and the potency estimated from few doses (compound concentrations:100 nM and 1000 nM (sheet 'Lestaurtinib' of Supplementary Table 1),run:Lestaurtinib_02438_R3,Plate:MR008) was 483 nM. It also gave a potency estimated from few doses (compound concentrations:100 nM and 1000 nM (sheet 'Lestaurtinib' of Supplementary Table 1),run:Lestaurtinib_02443_R1,Plate:MR009) of 429 nM, a potency estimated from few doses (compound concentrations:100 nM and 1000 nM (sheet 'Lestaurtinib' of Supplementary Table 1),run:Lestaurtinib_02443_R2,Plate:MR009) of 415 nM and a potency estimated from few doses (compound concentrations:100 nM and 1000 nM (sheet 'Lestaurtinib' of Supplementary Table 1),run:Lestaurtinib_02443_R3,Plate:MR009) of 397 nM. The potency estimated from few doses (compound concentrations:100 nM and 1000 nM (sheet 'Lestaurtinib' of Supplementary Table 1),run:Lestaurtinib_02473_R1,Plate:MR010) was 430 nM, the potency estimated from few doses (compound concentrations:100 nM and 1000 nM (sheet 'Lestaurtinib' of Supplementary Table 1),run:Lestaurtinib_02473_R2,Plate:MR010) was 385 nM and the potency estimated from few doses (compound concentrations:100 nM and 1000 nM (sheet 'Lestaurtinib' of Supplementary Table 1),run:Lestaurtinib_02482_R1,Plate:MR011) was 508 nM. The potency estimated from few doses (compound concentrations:100 nM and 1000 nM (sheet 'Lestaurtinib' of Supplementary Table 1),run:Lestaurtinib_02482_R2,Plate:MR011) was 460 nM, the potency estimated from few doses (compound concentrations:100 nM and 1000 nM (sheet 'Lestaurtinib' of Supplementary Table 1),run:Lestaurtinib_02482_R3,Plate:MR011) was 432 nM and the potency estimated from few doses (compound concentrations:100 nM and 1000 nM (sheet 'Lestaurtinib' of Supplementary Table 1),run:Lestaurtinib_02487_R3,Plate:MR012) was 500 nM. The potency estimated from few doses (compound concentrations:100 nM and 1000 nM (sheet 'Lestaurtinib' of Supplementary Table 1),run:Lestaurtinib_02496_R1,Plate:MR013) was 473 nM, the potency estimated from few doses (compound concentrations:100 nM and 1000 nM (sheet 'Lestaurtinib' of Supplementary Table 1),run:Lestaurtinib_02496_R2,Plate:MR013) was 455 nM and the potency estimated from few doses (compound concentrations:100 nM and 1000 nM (sheet 'Lestaurtinib' of Supplementary Table 1),run:Lestaurtinib_02496_R3,Plate:MR013) was 459 nM. The potency estimated from few doses (compound concentrations:100 nM and 1000 nM (sheet 'Lestaurtinib' of Supplementary Table 1),run:Lestaurtinib_02566_R1,Plate:MR014) was 512 nM, the potency estimated from few doses (compound concentrations:100 nM and 1000 nM (sheet 'Lestaurtinib' of Supplementary Table 1),run:Lestaurtinib_02566_R3,Plate:MR014) was 539 nM and the potency estimated from few doses (compound concentrations:100 nM and 1000 nM (sheet 'Lestaurtinib' of Supplementary Table 1),run:Lestaurtinib_02572_R1,Plate:MR015) was 628 nM. It also gave a potency estimated from few doses (compound concentrations:100 nM and 1000 nM (sheet 'Lestaurtinib' of Supplementary Table 1),run:Lestaurtinib_02572_R2,Plate:MR015) of 517 nM, a potency estimated from few doses (compound concentrations:100 nM and 1000 nM (sheet 'Lestaurtinib' of Supplementary Table 1),run:Lestaurtinib_02572_R3,Plate:MR015) of 559 nM and a potency estimated from few doses (compound concentrations:100 nM and 1000 nM (sheet 'Lestaurtinib' of Supplementary Table 1),run:Lestaurtinib_02577_R2,Plate:MR016) of 613 nM. For the same substance, the potency estimated from few doses (compound concentrations:100 nM and 1000 nM (sheet 'Lestaurtinib' of Supplementary Table 1),run:Lestaurtinib_02577_R3,Plate:MR016) was 470 nM, the potency estimated from few doses (compound concentrations:100 nM and 1000 nM (sheet 'Lestaurtinib' of Supplementary Table 1),run:Lestaurtinib_02584_R1,Plate:MR017) was 493 nM and the potency estimated from few doses (compound concentrations:100 nM and 1000 nM (sheet 'Lestaurtinib' of Supplementary Table 1),run:Lestaurtinib_02584_R2,Plate:MR017) was 437 nM. The potency estimated from few doses (compound concentrations:100 nM and 1000 nM (sheet 'Lestaurtinib' of Supplementary Table 1),run:Lestaurtinib_02584_R3,Plate:MR017) was 508 nM, the potency estimated from few doses (compound concentrations:100 nM and 1000 nM (sheet 'Lestaurtinib' of Supplementary Table 1),run:Lestaurtinib_02601_R1,Plate:MR018) was 580 nM and the potency estimated from few doses (compound concentrations:100 nM and 1000 nM (sheet 'Lestaurtinib' of Supplementary Table 1),run:Lestaurtinib_02601_R2,Plate:MR018) was 523 nM. For the same substance, the potency estimated from few doses (compound concentrations:100 nM and 1000 nM (sheet 'Lestaurtinib' of Supplementary Table 1),run:Lestaurtinib_02601_R3,Plate:MR018) was 615 nM, the potency estimated from few doses (compound concentrations:100 nM and 1000 nM (sheet 'Lestaurtinib' of Supplementary Table 1),run:Lestaurtinib_02606_R3,Plate:MR019) was 534 nM and the potency estimated from few doses (compound concentrations:100 nM and 1000 nM (sheet 'Lestaurtinib' of Supplementary Table 1),run:Lestaurtinib_02624_R1,Plate:MR020) was 496 nM.
